In PubChem BioAssay (NCATS):
Values joined by “and” are separate entries in the source; they are usually repeats but may differ in a detail not shown here. Equal entries are not always repeated. Records with an inconclusive call do not appear. Active and inactive are the calls of the source. Calls follow the shape of the dose curve; as a rule, active = well fitted curve in the direction sought with a large enough effect; inconclusive = small, poorly fitted or top-dose-only effect, or another doubt; inactive = no such curve, though single readings can be large; an effect the other way counts as inactive or inconclusive.

Key:
[1] = test system: PA-1; experiment: Primary qHTS to identify gynecologic anti-cancer compounds using libraries of approved drugs and bioactive compounds (AID 1345084); conditions: Gynecologic cancer cell panel viability, ATPlite luminescence, 48 h; series mostly up to 57.5 µM; also: nearly all actives have a fitted effect of over 55% in size
Procedure, shortened: (§1)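 Measured: luminescence after ATPlite addition (15 min, RT). Exposure: 48 h, 37 C, 5% CO2.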

[2] = test system: SKOV3; experiment: as above; conditions: Gynecologic cancer cell panel viability, ATPlite luminescence, 48 h; series mostly up to 57.5 µM
Procedure, shortened: as §1

[3] = test system: Tov-21-G; experiment: as above; conditions: Gynecologic cancer cell panel viability, ATPlite luminescence, 48 h; series mostly up to 57.5 µM
Procedure, shortened: as §1

[4] = test system: Tov112D; experiment: as above; conditions: Gynecologic cancer cell panel viability, ATPlite luminescence, 48 h; series mostly up to 57.5 µM
Procedure, shortened: as §1

[5] = Drug repurposing screens with cells derived from glioblastoma tumor samples (AID 1345199); conditions: GBM patient neurospheres viability, ATP luminescence, 48 h; also: nearly all actives have a fitted effect of over 40% in size; also: potency is read from the fitted curve at half-maximal effect
Procedure, shortened: (§2)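 Four patient lines of CD133+ GBM neurospheres were screened at several concentrations; hits were retested in those lines plus three slower-growing GBM lines, using 48-hour treatment and ATP-based viability.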

[6] = test system: astro; experiment: as above; conditions: viability, ATP luminescence, 48 h; series mostly up to 45.9 µM
Procedure, shortened: as §2

[7] = at 45.9 µM (top of the series), tumour line B
[8] = at 45.9 µM (top of the series), tumour line D
[9] = at 46 µM (top of the series), tumour line A
[10] = at 46.1 µM (top of the series), tumour line C
[11] = at 20 µM (top of the series), tumour line C
[12] = at 21.2 µM (top of the series), tumour line B
[13] = at 21.2 µM (top of the series), tumour line D
[14] = at 21.3 µM (top of the series), tumour line A
% is scaled to controls: 0 for no effect and ±100 for the full control effect.

CCN1CCCC1=O
inactive: Potency [1] | Potency [2] | Potency [3] | Potency [4] | activity, negative = cell killing [5, 7] -8.97% | activity, negative = cell killing [5, 8] 9.06% | activity, negative = cell killing [5, 9] -27.1% | activity, negative = cell killing [5, 10] 2.13% | Potency [6]

Cc1ccc(Nc2c(F)cccc2Cl)c(CC(=O)O)c1
inactive: Potency [1] | Potency [2] | Potency [3] | Potency [4] | activity, negative = cell killing [5, 7] -6.28% | activity, negative = cell killing [5, 8] -3.08% | activity, negative = cell killing [5, 9] -32.8% | activity, negative = cell killing [5, 10] -3.92% | Potency [6]

CN1CCC[C@@H]1c1cccnc1
inactive: Potency [1] | Potency [2] | Potency [3] | Potency [4] | activity, negative = cell killing [5, 7] -7.48% | activity, negative = cell killing [5, 8] -12.9% | activity, negative = cell killing [5, 9] -29.1% | activity, negative = cell killing [5, 10] -0.391% | Potency [6]

CC(=O)Nc1c(I)cc(I)c(C(=O)O)c1I
inactive: Potency [1] | Potency [2] | Potency [3] | Potency [4] | activity, negative = cell killing [5, 7] -18.2% | activity, negative = cell killing [5, 8] -1.85% | activity, negative = cell killing [5, 9] -31.3% | activity, negative = cell killing [5, 10] 23.7% | Potency [6]

COc1cc(C(=S)N2CCOCC2)cc(OC)c1OC
inactive: Potency [1] | Potency [2] | Potency [3] | Potency [4] | activity, negative = cell killing [5, 7] -7.77% | activity, negative = cell killing [5, 8] -20% | activity, negative = cell killing [5, 9] -25.7% | activity, negative = cell killing [5, 10] -20.5% | Potency [6]

Cc1ccnc(NS(=O)(=O)c2ccc(N)cc2)n1
inactive: Potency [1] | Potency [2] | Potency [3] | Potency [4] | activity, negative = cell killing [5, 11] -10.2% | activity, negative = cell killing [5, 12] -5.77% | activity, negative = cell killing [5, 13] -5.49% | activity, negative = cell killing [5, 14] -16.8% | Potency [6]

CCOC(=O)[C@H](CCc1ccccc1)N[C@@H](C)C(=O)N1Cc2ccccc2C[C@H]1C(=O)O
inactive: Potency [1] | Potency [2] | Potency [3] | Potency [4] | activity, negative = cell killing [5, 7] -8.88% | activity, negative = cell killing [5, 8] -11.4% | activity, negative = cell killing [5, 9] -15.3% | activity, negative = cell killing [5, 10] 11.9% | Potency [6]

C[C@H]1[C@H](NC(=O)/C(=N/OC(C)(C)C(=O)O)c2csc(N)n2)C(=O)N1S(=O)(=O)O (stereo in doubt)
inactive: Potency [1] | Potency [2] | Potency [3] | Potency [4] | activity, negative = cell killing [5, 11] -1.55% | activity, negative = cell killing [5, 12] -2.78% | activity, negative = cell killing [5, 13] 9.37% | activity, negative = cell killing [5, 14] -17.3% | Potency [6]

CC(Cc1ccccc1)(NC(=O)CN)c1ccccc1 (configuration not stated)
inactive: Potency [1] | Potency [2] | Potency [3] | Potency [4] | activity, negative = cell killing [5, 7] -9.21% | activity, negative = cell killing [5, 8] 3.89% | activity, negative = cell killing [5, 10] -26.6% | Potency [6]
active: Potency ([5]; tumour line A) 20 µM

NC[C@H]1O[C@H](O[C@H]2[C@H](O)[C@@H](O[C@H]3O[C@H](CO)[C@@H](O)[C@H](N)[C@H]3O)[C@H](N)C[C@@H]2N)[C@H](N)[C@@H](O)[C@@H]1O
inactive: Potency [1] | Potency [2] | Potency [3] | Potency [4] | activity, negative = cell killing [5, 7] -3.08% and -15.5% | activity, negative = cell killing [5, 8] -22.4% and -15.3% | activity, negative = cell killing [5, 9] -11.7% | activity, negative = cell killing [5, 10] -0.491% and -12.3% | Potency [6]

Cc1c(C(C)C)c(=O)n(-c2ccccc2)n1C
inactive: Potency [1] | Potency [2] | Potency [3] | Potency [4] | activity, negative = cell killing [5, 7] -4.08% | activity, negative = cell killing [5, 8] -9.96% | activity, negative = cell killing [5, 9] -22.1% | activity, negative = cell killing [5, 10] -13.8% | Potency [6]

O=C1OC2(c3ccc(O)cc3Oc3cc(O)ccc32)c2ccccc21
inactive: Potency [1] | Potency [2] | Potency [3] | Potency [4] | activity, negative = cell killing [5, 7] -8.7% and -8.22% | activity, negative = cell killing [5, 8] -3.66% and -8.86% | activity, negative = cell killing [5, 9] -6.74% | activity, negative = cell killing [5, 10] 11.7% and -10.7% | Potency [6]

NC(=O)CC[C@@H]1NC(=O)[C@H](Cc2ccccc2)NC(=O)[C@H](Cc2ccc(O)cc2)NC(=O)CCSSC[C@@H](C(=O)N2CCC[C@H]2C(=O)N[C@@H](CCCN=C(N)N)C(=O)NCC(N)=O)NC(=O)[C@H](CC(N)=O)NC1=O
inactive: Potency [1] | Potency [2] | Potency [3] | Potency [4] | activity, negative = cell killing [5, 7] -2.8% and 1.21% | activity, negative = cell killing [5, 8] -7.07% and -4.13% | activity, negative = cell killing [5, 9] -24.9% and -29% | activity, negative = cell killing [5, 10] -17.6% and 1.07%

Nc1nc2ncc(CNc3ccc(C(=O)N[C@@H](CCC(=O)O)C(=O)O)cc3)nc2c(=O)[nH]1
inactive: Potency [1] | Potency [2] | Potency [3] | Potency [4] | activity, negative = cell killing [5, 7] -3.4% | activity, negative = cell killing [5, 8] 4.54% | activity, negative = cell killing [5, 9] -10.5% | activity, negative = cell killing [5, 10] -9.36% | Potency [6]

CCCCN1CCCC1C(=O)Nc1c(C)cc(C)cc1C (configuration not stated)
active: Potency ([5]; tumour line A) 22.4 µM
inactive: Potency [1] | Potency [2] | Potency [3] | Potency [4] | activity, negative = cell killing [5, 7] -5.63% | activity, negative = cell killing [5, 8] -4.43% | activity, negative = cell killing [5, 10] -15.9% | Potency [6]

CCC(C(=O)OCCN(CC)CC)c1ccccc1 (configuration not stated)
inactive: Potency [1] | Potency [2] | Potency [3] | Potency [4] | activity, negative = cell killing [5, 7] -10.7% | activity, negative = cell killing [5, 8] 13.4% | activity, negative = cell killing [5, 9] -28.5% | activity, negative = cell killing [5, 10] 0.404%
